Usually viability stands for a read-out of living cells in per cent, often relative to untreated cells.

These results are taken from PubChem BioAssay (NCATS).

Inconclusive results are not listed. Values without a mark were called inactive. The source made the active and inactive calls. The call rests on the fitted dose curve; in most records, active means well fitted curve in the direction sought with a large enough effect; inconclusive means small, poorly fitted or top-dose-only effect, or another doubt; inactive means no such curve, though single readings can be large; an effect the other way counts as inactive or inconclusive.

Assay [1] is described as follows: BET inhibitor-based combinations targeting novel dependencies in MECOM-rearranged (r) AML: SET-2 cell line (AID 2202231). Further: nearly all actives have a fitted effect of over 35% in size.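 On viability: plate controls were DMSO treated cells for no effect and wells without cells for full effect.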 To be noted: SET-2 AML cells viability, CellTiter-Glo luminescence, 48 h; viability: active compounds read low, concentration not given here. Summed up:
(§1)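 Each compound was tested at eleven concentrations on cells seeded at 500/well. After two days' incubation, ATP-based luminescence reported viability; responses relative to DMSO and blank wells yielded AUC and cell-line-centred Z-AUC.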
(In general: ATP-based viability assays read luminescence as a measure of living cells.)

Assay [2] is described as follows: BET inhibitor-based combinations targeting novel dependencies in MECOM-rearranged (r) AML: OCI-AML3 cell line (AID 2202232). Further: nearly all actives have a fitted effect of over 35% in size. To be noted: Potency: OCI-AML3 viability. In short, it runs like this:
as §1

Assay [3] is described as follows: BET inhibitor-based combinations targeting novel dependencies in MECOM-rearranged (r) AML: UCSD-AML1 cell line (AID 2202235). Further: nearly all actives have a fitted effect of over 40% in size. In short, it runs like this: (§2)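 First, 500 cells per well were seeded; next, drugs were pinned as 11-point doses; then plates sat 48 hr in the incubator; finally CellTiter-Glo was added and luminescence read, with AUC and Z-AUC computed.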

Assay [4] can be described thus: BET inhibitor-based combinations targeting novel dependencies in MECOM-rearranged (r) AML: AML-194 cell line (AID 2202237; further: nearly all actives have a fitted effect of over 40% in size). In short, it runs like this: as §1
Assay [5] in a line: BET inhibitor-based combinations targeting novel dependencies in MECOM-rearranged (r) AML: HNT-34 cell line (AID 2202234). Further: nearly all actives have a fitted effect of over 35% in size. In short, it runs like this: as §2
The nature of assay [6]: BET inhibitor-based combinations targeting novel dependencies in MECOM-rearranged (r) AML: AML-191 cell line (AID 2202236; further: nearly all actives have a fitted effect of over 35% in size). Summed up: as §1
Assay [7] in a line: BET inhibitor-based combinations targeting novel dependencies in MECOM-rearranged (r) AML: MV-4-11 cell line (AID 2202233). Further: nearly all actives have a fitted effect of over 45% in size. In short, it runs like this:
as §2
Potency means the concentration at half of the fitted maximal effect.

Take `O=C(/C=C\n1cnc(-c2cc(C(F)(F)F)cc(C(F)(F)F)c2)n1)NNc1ccccn1`: the Potency was 934 nM (active) in assay [1], 833 nM (active) in assay [2], 468 nM (active) in assay [3] and 417 nM (active) in assay [4].
As to `CCS(=O)(=O)N1CCC(C(C)n2c(C)c(C(=O)NCc3c(OC)cc(C)[nH]c3=O)c3ccccc32)CC1` (stereo not given), the viability in assay [1] is 108%. Also, the Potency entry in assay [2], in assay [5], in assay [3], in assay [6] and in assay [4] was “inactive” throughout.
As to `COc1ccc2c(c1)CC[C@@H]1[C@@H]2CC[C@]2(C)[C@@H](NCCCCCCN3C(=O)C=CC3=O)CC[C@@H]12`, the viability in assay [1] was 113%. The Potency result in assay [2], in assay [3], in assay [6] and in assay [4] was “inactive” each time.
For `CNC(=O)[C@H](Cc1c[nH]c2ccccc12)NC(=O)[C@@H](CC(=O)NO)CC(C)C`, in assay [1], the viability was 112%. In addition, the Potency result in assay [2], in assay [3], in assay [6] and in assay [4] was “inactive” throughout.
In the case of `CCN1CCN(Cc2ccc(-c3cc4c(N[C@H](C)c5ccccc5)ncnc4[nH]3)cc2)CC1`, the Potency in assay [1] is 23500 nM (active); in assay [2] it was 20900 nM (active); in assay [5], 2630 nM (active); in assay [6], 18600 nM (active); in assay [4] it was 26300 nM (active).
The corresponding values for `O=S(=O)(Nc1ccc(-c2cccnc2)c2cccnc12)c1cccc(C(F)(F)F)c1` are 10500 nM (active), 7420 nM (active), 4170 nM (active), 5900 nM (active) and 7420 nM (active).
As to `O=C(O)c1ccccc1-c1ccc(/C=c2\sc3nc4cc(Br)cnc4n3c2=O)o1`, in assay [1], the viability is 92.3%. In addition, the Potency entry in assay [2], in assay [3], in assay [6] and in assay [4] was “inactive” throughout.
`c1ccc2c(Cc3c[nH]c4ccccc34)c[nH]c2c1`: the viability in assay [1] was 103%. Besides, the Potency result in assay [2], in assay [3] and in assay [6] was “inactive” throughout.
In the case of `O=C1Cc2cc(C(=O)NC3C[C@H]4CC[C@@H](C3)N4S(=O)(=O)CC3CCN(CCCC(F)(F)F)CC3)c(Cl)cc2N1` (stereo not given in full), the viability in assay [1] is 107%. The Potency entry in assay [2], in assay [5], in assay [3] and in assay [4] was “inactive” each time.
In the case of `COc1cc([C@@H]2c3cc4c(cc3[C@@H](O[C@@H]3O[C@@H]5CO[C@@H](c6cccs6)O[C@H]5[C@H](O)[C@H]3O)[C@H]3COC(=O)[C@H]23)OCO4)cc(OC)c1O`, the Potency in assay [1] is 1180 nM (active); in assay [2], 263 nM (active); in assay [3] it was 132 nM (active); in assay [6], 332 nM (active); in assay [4], 372 nM (active).
For the compound `CN[C@@H](C)C(=O)N[C@@H]1C(=O)N(Cc2c(C)ccc3ccccc23)c2ccc(C#N)cc2N(C(C)=O)[C@H]1C`, in assay [1], the viability was 102%. Moreover, the Potency result in assay [2], in assay [3] and in assay [4] was “inactive” each time.
Take `CC[C@H](CC[C@@H](C)[C@H]1CC[C@H]2[C@@H]3CC=C4C[C@@H](O)CC[C@]4(C)[C@H]3CC[C@]12C)C(C)C`: the viability in assay [1] is 104%. For the same compound, the Potency entry in assay [7], in assay [5], in assay [3], in assay [6] and in assay [4] was “inactive” each time.
On to `CN(C)C[C@@H]1CCn2cc(c3ccccc32)C2=C(C(=O)NC2=O)c2cn(c3ccccc23)CCO1`, for which the Potency in assay [1] was 8330 nM (active); in assay [2], 20900 nM (active); in assay [6], 7420 nM (active); in assay [4], 5900 nM (active).
On to `Nc1nc2cc(-c3ccc4ncc(C(=O)N5CCOCC5)n4c3)ccc2o1`, for which the viability in assay [1] is 99.4%. Moreover, the Potency in assay [7] is 16600 nM (active); in assay [5], 16600 nM (active); in assay [3] it was 8330 nM (active).
As for `CCCCCCCCCCCC1=C(O)C(=O)C=C(O)C1=O`, the viability in assay [1] was 115%. The Potency in assay [7] is 13200 nM (active).
Consider `CC(=O)Nc1ccc(O)cc1`, for which, in assay [1], the viability is 94.1%. Moreover, the Potency entry in assay [7], in assay [5], in assay [3], in assay [6] and in assay [4] was “inactive” each time.
Take `CCC[C@H](NC(=O)[C@@H]1[C@H]2CCC[C@H]2CN1C(=O)[C@@H](NC(=O)[C@@H](NC(=O)c1cnccn1)C1CCCCC1)C(C)(C)C)C(=O)C(=O)NC1CC1`: the Potency in assay [1] is 263 nM (active). The Potency result in assay [2] and in assay [4] was “inactive” each time.
On to `C/C(=N\NC(=S)N1CCC1)c1ccccn1`, for which the Potency was 59 nM (active) in assay [1]; 37.2 nM (active) in assay [7]; 37.2 nM (active) in assay [5]; 41.7 nM (active) in assay [3]; 37.2 nM (active) in assay [6]; 41.7 nM (active) in assay [4].
Consider `CCOC(=O)[C@H](CCc1ccccc1)N[C@H]1CCc2ccccc2N(CC(=O)O)C1=O`, for which the viability in assay [1] is 115%. For the same compound, in assay [7], the Potency was 7420 nM (active). Also, the Potency result in assay [5], in assay [3], in assay [6] and in assay [4] was “inactive” each time.
Consider `CN(C)CC[C@H](CSc1ccccc1)Nc1ccc(S(=O)(=O)NC(=O)c2ccc(N3CCN(Cc4ccccc4-c4ccc(Cl)cc4)CC3)cc2)cc1[N+](=O)[O-]`, for which the Potency in assay [1] was 10500 nM (active); in assay [7], 263 nM (active); in assay [5], 1860 nM (active); in assay [3], 2950 nM (active); in assay [6], 2350 nM (active); in assay [4], 1860 nM (active).
`Nc1nc(N)c2nc(-c3cccc(Cl)c3)c(N)nc2n1`: the Potency was 372 nM (active) in assay [1], 2950 nM (active) in assay [2] and 5250 nM (active) in assay [6].
On to `CCO[C@@H]1OC(=O)C[C@@H]1NC(=O)[C@@H]1CCCN2C(=O)CC[C@H](NC(=O)c3nccc4ccccc34)C(=O)N12`, for which the viability in assay [1] was 125%. Moreover, the Potency result in assay [7], in assay [5], in assay [3], in assay [6] and in assay [4] was “inactive” each time.
